# High-throughput results from PubChem BioAssay.
# Tau ThT inhib = inhibitors of human tau fibril formation, thioflavin T binding; P10636; recombinant tau K18 P301L, heparin-induced fibrillization, ThT fluorescence; Potency, µM (top dose mostly 57.4 µM), for the others: top-dose activity, negative = inhibition, most hits filed as inhibitors; 270,000 compounds, 2.1% hits; also: nearly all actives have a fitted effect of over 55% in size
# Target sequence (P10636 561-689 P618L limits assumed): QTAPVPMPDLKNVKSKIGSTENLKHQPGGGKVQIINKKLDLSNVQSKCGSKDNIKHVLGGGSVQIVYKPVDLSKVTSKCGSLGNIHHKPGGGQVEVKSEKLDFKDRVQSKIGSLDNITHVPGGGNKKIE
#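 Heparin-induced (20 uM) aggregation of recombinant human K18 P301L tau, 15 uM unlabeled with 0.24 uM labeled, pH 7 acetate buffer, 6 hr at 37 C with compound. Fibrils quantified by 30 uM ThT fluorescence after 1 hr ambient incubation.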
# RGS12 GoLoco inh = inhibitors of human Gai1-RGS12 GoLoco interaction (red fluorophore); P63096; Gai1:RGS12 GoLoco peptide FP, rhodamine, 10 min; Potency, µM (series often up to 61.6 µM), for the others: at the top dose activity, negative = inhibition, hits mostly inhibitors; 230,000 compounds, 0.44% hits; AID 880; active = well fitted inhibition curve with a large enough effect, not every such curve was filed as active; inactive = no such curve, though single readings can be large or run the other way; also: nearly all actives have a fitted effect of over 30% in size
# Tau fluor cs = counter-screen for tau fibril formation inhibitors | tau K18 P301L (four-repeat tau fragment) Alexa594 fluorescence, heparin fibrillization | 280,000 compounds, 0.93% hits | AID 1463 | Potency, µM (top dose mostly 57.7 µM), for the others: at the highest dose activity change, negative = decrease; also: nearly all actives have a fitted effect of over 55% in size
#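 Human K18 P301L tau (15 uM unlabeled plus 0.24 uM Alexa 594-labeled, final) in 100 mM sodium acetate pH 7 was mixed with compound and 20 uM heparin and incubated 6 hr at 37 C.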
# Tau fibril FP = tau fibrillization inhibition (FP) | P10636 | K18 P301L tau heparin fibrillization, Alexa594 FP, 6 h | Potency, µM (titrated, usually from 57.7 µM), inactives show top-dose activity, negative = inhibition, actives largely listed as inhibitors | 280,000 compounds, 0.39% hits | AID 1468; also: nearly all actives have a fitted effect of over 55% in size
#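 Human tau K18 […] P301L fragment, 15 uM unlabeled plus 0.24 uM Alexa 594-labeled tau (final), with compound and 20 uM heparin in 100 mM sodium acetate pH 7; 6 hr at 37 C, then Alexa 594 FP read.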
# KDM4E inh = inhibitors of human JMJD2E histone demethylase; B2RXH2; JMJD2E catalytic domain, FDH-coupled NADH fluorescence (FDH is formaldehyde dehydrogenase); Potency, µM (titrated, usually from 57.1 µM), for inactives: top-dose activity change, negative = inhibition, actives largely listed as inhibitors; 230,000 compounds, 1.6% hits; AID 2147; active = well fitted inhibition curve with a large enough effect, not every such curve was filed as active; inconclusive = small, poorly fitted or top-dose-only effect, or another doubt; inactive = no such curve, though single readings can be large or run the other way;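 also: 0% = wells with enzyme and -100% = buffer wells without enzyme; nearly all actives have a fitted effect of over 50% in size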
# Target sequence (B2RXH2 1-337 limits assumed): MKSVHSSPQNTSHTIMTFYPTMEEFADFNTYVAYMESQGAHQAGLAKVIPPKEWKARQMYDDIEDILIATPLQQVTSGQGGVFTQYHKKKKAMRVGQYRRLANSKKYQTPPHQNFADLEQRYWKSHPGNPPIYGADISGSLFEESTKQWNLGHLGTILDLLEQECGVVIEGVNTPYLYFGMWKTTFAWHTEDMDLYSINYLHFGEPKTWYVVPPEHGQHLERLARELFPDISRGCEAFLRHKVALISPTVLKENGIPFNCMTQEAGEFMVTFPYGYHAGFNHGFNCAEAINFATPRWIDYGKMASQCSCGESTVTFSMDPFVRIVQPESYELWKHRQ
# * = called active by the depositor; ? = inconclusive; nt = no result given; ! = repeats disagree; [ ] = remark or other dose. In the library only some 3.4% were active in any assay of this set; here they are far more common. Unless noted, calls follow the shape of the dose curve; as a rule, active = well fitted curve in the direction sought with a large enough effect; inconclusive = small, poorly fitted or top-dose-only effect, or another doubt; inactive = no such curve, though single readings can be large; an effect the other way counts as inactive or inconclusive. Unless noted, % is scaled to controls: 0 for no effect and ±100 for the full control effect; potency is read from the fitted curve at half-maximal effect.
SMILES,Tau ThT inhib,RGS12 GoLoco inh,Tau fluor cs,Tau fibril FP,KDM4E inh
Oc1ccc([C@H](O)C2CCCCN2)cc1O (some centres undefined),nt,5%[14.2 µM],nt,nt,nt
CN1C(=O)C(=Cc2ccc(N3CCCCC3)o2)C(=O)N(C)C1=S,-9%,255%,-9%,?,-3%
CCOC(=O)c1ncc2[nH]c3ccc(OCc4ccccc4)cc3c2c1COC,?,7%,4µM*[quencher],-16%,nt
CCC(C)N1C(=O)NC(=O)C2(Cc3c(ccc4ccccc34)N(C)C2)C1=O (centres undefined),16µM*,-18%,?,?,-27%
CCOC(=O)c1c(C)[nH]c(C)c1S(=O)(=O)N1CCC(C(=O)N2CCN(c3ccc(Cl)cc3)CC2)CC1,-6%,nt,-24%,?,nt
O=C1NC(=O)N(Cc2ccc(F)cc2)C(=O)/C1=C\c1ccc([N+](=O)[O-])s1,nt,41%,?,0.35µM*,28µM*
CCOC(=O)c1c(C)n(C(C)C)c2ccc(OC(=O)c3ccc(N4C(=O)CCC4=O)cc3)cc12,7%,2%,-3%,?,-1%
Cc1cccc(N2C(=O)CSC23C(=O)N(CC(=O)Nc2cccc(Cl)c2)c2ccccc23)c1 (centres undefined),11%,nt,?,25µM*,nt
COC(=O)c1nc(-c2ccc3c(n2)C(=O)C(N)=C(OC)C3=O)c(N)c(-c2ccc(OC)c(OC)c2O)c1C,nt,23%,?,?,20µM*
N#CC(C#N)=NNc1ccc(-n2ccc(C(F)(F)F)n2)cc1,nt,0%,-14%,8%,5%
COc1ccc(Cn2c(N)c(C(=O)NCc3ccco3)c3nc4ccccc4nc32)cc1,20µM*,51%,?,-6%,?
CCOC(=O)c1ccc(N2C(=O)CC(N3CC=C(c4ccc(F)cc4)CC3)C2=O)cc1 (centres undefined),?,74%,-4%,1%,14µM*
CCCCC/C=C\C/C=C\C/C=C\C/C=C\CCCC(=O)O,28µM*!,4%,?,?,28µM*!
CCC[N+]12CCC(CC1)C(=C(c1ccccc1)c1ccccc1)C2,-13%,7%,-4%,-1%,12%
CC1=C(O)C(=O)[C@@H]2O[C@@H]2C1=O,16µM*,-12%,?,20µM*,nt
[O-][Br+2]([O-])O,nt,8%,nt,nt,nt
O=c1[nH]c(=S)[nH]c(O)c1N=Nc1ccc(SC(F)F)cc1,3.5µM*,16%,-20%,-16%,-2%
C[CH2][Hg][S]c1ccccc1C(=O)O,?,28µM*,-14%,-8%,-24%
ClCBr,nt,4%,nt,nt,nt
CCCOP(=O)(OCCC)C(NC(=O)c1cc(OC)c(OC)c(OC)c1)c1ccccc1 (centres undefined),-7%,11%,-5%,-2%,-7%
NC(=S)c1cn(C2OC(CO)C(O)C2O)c2ncnc(N)c12 (centres undefined),?,-2%,-13%,-7%,0%
C[C@@H]1CC[C@@H]2N(C1)C[C@H]1[C@@](O)([C@H](O)C[C@]3(O)[C@H]4CC[C@H]5[C@]6(O)O[C@]4(C[C@]13O)[C@@]5(C)CC[C@@H]6O)[C@@]2(C)O,nt,-8%[14.2 µM],nt,nt,nt
N#CC(C#N)=Cc1cc(O)c(O)c(O)c1,13µM*!,34%,?,22µM*!,2µM*
CS(=O)(=O)c1ncc(Cl)c(C(=O)Nc2c(C(=O)Nc3ccccc3)oc3ccccc23)n1,8.9µM*,nt,-28%,-7%,nt
COc1ccc(N2C(=O)CC(N3CCC(n4c(=O)[nH]c5ccccc54)CC3)C2=O)cc1 (centres undefined),-10%,1%,-7%,1%,2%
SMILES,Tau ThT inhib,RGS12 GoLoco inh,Tau fluor cs,Tau fibril FP,KDM4E inh
CC[n+]1c(-c2ccccc2)c2cc(N)ccc2c2ccc(N)cc21,4µM*,5.6µM*,?,11µM*,?
CCc1c(C(=O)OC)ncc2[nH]c3cc(OC)c(OC)cc3c12,?,13%,16µM*[quencher],6%,?
c1ccc2c(c1)CCCC2,nt,7%,nt,nt,nt
O=C(O)[C@H]1C2c3ccccc3C(c3ccccc32)[C@@H]1C(=O)NCC1CC1,nt,5%[14.2 µM],nt,nt,nt
O=[N+]([O-])c1cccc(O)c1,nt,-7%,nt,nt,nt
CCN(CC)c1ccc(C=C2C(=O)N(C)C(=S)N(C)C2=O)o1,10µM*,203%,-1%,-12%,-2%
COc1ccccc1-n1c(O)c(/C=N/NC(=S)Nc2ccccc2)c(=O)[nH]c1=S,?,24%,?,-2%,28µM*
CN1C(=O)/C(=C/c2cccn2-c2ccc3ccccc3c2)C(=O)NC1=S,16µM*,26%,18µM*[quencher],32µM*,-2%
O=C(N/N=C/c1c(O)n(CCc2ccccc2)c(=O)[nH]c1=O)c1ccncc1,?,5%,-9%,2%,28µM*
CCc1ccc(NC(=O)c2ccc(F)c(S(=O)(=O)N3CCc4ccccc4C3)c2)cc1,-2%,nt,-26%,?,nt
NC(=O)CI,-6%,-82%,-6%,-5%,32µM*
Cc1ccc(NC(=[OH+])c2cc3ccccc3cc2O)c(C)c1.Cc1ccc(NC(=[OH+])c2cc3ccccc3cc2O)c(C)c1.[Ni],nt,1%[14.2 µM],nt,nt,nt
CCn1c(O)c(/C=N/NC(=O)c2ccccc2)c(=O)[nH]c1=S,nt,42%,-21%,0%,32µM*
O=[N+]([O-])c1ccc(N2CCCC2)c2ccncc12,13µM*,12%,-10%,0%,1%
CCOc1cc(C=O)ccc1O,nt,-21%,nt,nt,nt
